Assay outcomes from PubChem BioAssay.
ATXN viability = cell viability loss in ATXN counter-screen | S2 cells (HEK-293 line with an ATXN2-luciferase reporter) viability, CellTiter-Fluor protease fluorescence, 24 h | Potency, µM (titrated, usually from 56.7 µM), most hits filed as cytotoxic | 0.49% of 400,000 active; further: nearly all actives have a fitted effect of over 40% in size
Gal4-VP16 FLuc = Gal4-VP16 reporter inhibition counter-screen; Drosophila S2 Gal4-VP16 UAS-luciferase, luminescence, 20 h; Potency, µM (series often up to 53.6 µM), for inactives: at the top dose activity, negative = inhibition, usual class: inhibitors; 3.5% of 310,000 active; AID 2546;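 further: Gal4-VP16 expression switched on by copper sulfate through the metallothionein promoter; on the % scale 0 is the no-effect control and ±100 the full control effect; nearly all actives have a fitted effect of over 50% in size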
HepG2 tox-1 = HepG2 cytotoxicity, counter-screen for TGF-b inhibitors; HepG2 CAGA-GFP viability, ATP luminescence, 18 h; Potency, µM (series often up to 46.1 µM), for inactives: at the highest dose activity change, negative = cytotoxicity, actives largely listed as cytotoxic; 0.76% of 410,000 active; AID 588856
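CellTiter-Glo luminescence gave cytotoxicity after 18 hours at 37 degrees C. The cells were HepG2 CAGA-GFP in 1% FBS DMEM, stimulated with 500 pg/mL TGF-beta after compound addition. %Activity was normalised to no-cell wells (complete cell-killing) and DMSO (no toxicity), and curves were fitted and classified.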
TGFb SMAD3 inh = TGF-b pathway inhibition | HepG2 CAGA-GFP TGF-b/SMAD3 reporter, GFP fluorescence, 18 h; TGF-beta stimulated, 500 pg/mL final | Potency, µM (series often up to 46.1 µM), for the others: at the highest dose activity, negative = inhibition, hits mostly inhibitors | 1.2% of 410,000 active | AID 588855; further: on the % scale 0 is the no-effect control and ±100 the full control effect; nearly all actives have a fitted effect of over 65% in size
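Per well, imaged GFP fluorescence of HEPG2 CAGA-GFP cells gives the signal; cells get compound, then TGF-beta (500 pg/mL final), 18 h at 37 degrees C; %Activity versus -TGF-beta and +DMSO controls.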
ATXN2 expr inh = ATXN2 expression inhibition. HEK-293 ATXN2-luciferase reporter, luminescence, 24 h. Potency, µM (highest dose often 57 µM), without a hit: at the top dose activity change, negative = inhibition, usual class: inhibitors. 0.72% of 360,000 active. AID 1745845; further: on the % scale 0 is the no-effect control and ±100 the full control effect; nearly all actives have a fitted effect of over 55% in size
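ATXN2-luciferase reporter cells (luciferase flanked by upstream and downstream ATXN2 gene portions) were treated 24 h at 37 °C with compounds at up to 57 uM. SteadyGlo luminescence gave expression; GF-AFC fluorescence gave viability.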
RORgamma inh = inhibitors of mouse ROR gamma transcriptional activity; 5.4% of 310,000 active; P51450; AID 2551; Potency, µM (titrated, usually from 53.6 µM), without a hit: at the highest dose activity change, negative = inhibition, actives largely listed as inhibitors; Drosophila S2 Gal4-RORgamma UAS-luciferase reporter, 20 h; further: on the % scale 0 is the no-effect control and ±100 the full control effect; nearly all actives have a fitted effect of over 60% in size
Target sequence (P51450 whole entry, looked up, the tested form may be a part): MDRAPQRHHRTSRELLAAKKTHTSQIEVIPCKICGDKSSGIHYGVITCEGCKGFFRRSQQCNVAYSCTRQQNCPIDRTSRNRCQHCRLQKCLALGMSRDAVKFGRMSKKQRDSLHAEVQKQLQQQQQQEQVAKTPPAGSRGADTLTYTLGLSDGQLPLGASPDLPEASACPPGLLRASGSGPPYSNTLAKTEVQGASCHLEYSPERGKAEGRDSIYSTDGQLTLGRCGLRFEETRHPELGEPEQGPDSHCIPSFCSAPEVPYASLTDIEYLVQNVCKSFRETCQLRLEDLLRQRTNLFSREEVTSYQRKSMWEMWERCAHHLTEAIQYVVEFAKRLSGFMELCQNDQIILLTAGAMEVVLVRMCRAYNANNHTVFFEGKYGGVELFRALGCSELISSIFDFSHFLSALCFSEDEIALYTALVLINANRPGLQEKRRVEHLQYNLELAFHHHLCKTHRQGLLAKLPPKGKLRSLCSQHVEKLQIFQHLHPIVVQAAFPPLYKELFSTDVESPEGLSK
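Drosophila Schneider cells stably carrying a metallothionein-driven Gal4 DBD–ROR gamma fusion and a UAS-Photinus luciferase reporter were exposed to compound for 1 hr, then induced with copper sulfate (700 uM final) for 20 hr at ambient temperature before luminescence reading.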
TGFb confirm = TGF-b pathway inhibition, cherry-pick retest. Potency, µM (series often up to 46.1 µM), for the others: top-dose activity, negative = inhibition, usual class: inhibitors. 63% of 1,600 active. shares compounds with TGFb SMAD3 inh. HepG2 CAGA-GFP TGF-b reporter, GFP fluorescence, 18 h; cells stimulated with TGF-beta, 500 pg/mL; further: on the % scale 0 is the no-effect control and ±100 the full control effect; nearly all actives have a fitted effect of over 65% in size
HepG2 tox-2 = HepG2 cytotoxicity, TGF-b inhibitor counterscreen; Potency, µM (titrated, usually from 46.1 µM), inactives show at the top dose activity, negative = cytotoxicity, hits mostly inhibitors; HepG2 CAGA-GFP viability, ATP luminescence, 18 h; cells stimulated with TGF-beta, 500 pg/mL; 27% of 1,600 active; shares compounds with TGFb SMAD3 inh; AID 720535; further: on the % scale 0 is the no-effect control and ±100 the full control effect; nearly all actives have a fitted effect of over 70% in size
CCL64 TGFb inh = orthogonal confirmation of TGF-b inhibitors in CCL64 cells | shares compounds with TGFb SMAD3 inh | CCL64 CAGA-GFP reporter, TGF-b stimulated, GFP fluorescence, 18 h | Potency, µM (top dose mostly 46.1 µM), for the others: top-dose activity, negative = inhibition, actives largely listed as inhibitors | 41% of 1,600 active; further: nearly all actives have a fitted effect of over 65% in size
COP TGFb inh = TGF-b inhibition validated with COP promoter; shares compounds with TGFb SMAD3 inh; HepG2 COP-GFP TGF-b reporter, GFP fluorescence, 18 h; cells stimulated by added recombinant TGF-beta; Potency, µM (top dose mostly 46.1 µM), without a hit: top-dose activity, negative = inhibition, most hits filed as inhibitors; 3% of 1,600 active; further: nearly all actives have a fitted effect of over 70% in size
* marks the source's active call; other numbers are inactive results; i = inactive; ? = inconclusive; nt = no result given; ! = a repeat was not active. Compounds with a hit are over-represented: about 6.3% of the library has one in this group of screens. The call rests on the fitted dose curve; in most records, active means well fitted curve in the direction sought with a large enough effect; inconclusive means small, poorly fitted or top-dose-only effect, or another doubt; inactive means no such curve, though single readings can be large; an effect the other way counts as inactive or inconclusive. Potency means the concentration at half of the fitted maximal effect.

SMILES	ATXN viability	Gal4-VP16 FLuc	HepG2 tox-1	TGFb SMAD3 inh	ATXN2 expr inh	RORgamma inh	TGFb confirm	HepG2 tox-2	CCL64 TGFb inh	COP TGFb inh
O=[N+]([O-])c1cccc2c(N3CCCC3)ccnc12	i	?	5.62µM*	7.08µM*	?	-41.9%	7.31µM*	16.4µM*	?	?
N#CC(c1ccc(Cl)cc1)c1ccc2c(C(F)(F)F)cc(C(F)(F)F)nc2n1 (configuration not stated)	2µM*	?	-38.1%	3.55µM*	0.708µM*	-91.7%	5.17µM*	6.51µM*	1.46µM*	102.8%
C1=C(CCNc2ncnc3c2[nH]c2ccccc23)CCCC1	14.1µM*	0.708µM*	-88.3%	3.55µM*	?	7.94µM*	?	20.6µM*	6.51µM*	24.7%
CN(C)c1c(Br)cc(C=O)cc1Br	nt	nt	-11.2%	-4.0%	nt	nt	nt	nt	nt	nt
Cc1cccc(-n2ncc3c(NC(C)C)ncnc32)c1	i	?	-12.0%	-9.1%	47.2%	?	nt	nt	nt	nt
CN1CCN(C(=O)c2ccc3c(=O)n(Cc4ccco4)c(=S)[nH]c3c2)CC1	i	-2.6%	2.9%	10.3%	0.6%	-6.5%	nt	nt	nt	nt
CN(C(=O)/C=C/c1ccc([N+](=O)[O-])s1)c1ccccc1	nt	?	11.2µM*	10µM*	?	?	23.1µM*	?	20.6µM*	?
CC(C)C(=O)Nc1nc2cc3c(cc2s1)OCO3	?	?	1.2%	5.1%	-17.6%	57.8%	nt	nt	nt	nt
O=C(c1ccc(Cl)cc1)C(CN1CCCC1)c1ccccc1 (configuration not stated)	nt	5.62µM*	-115.5%	7.94µM*	nt	11.2µM*	3.66µM*	8.2µM*	2.59µM*	?
CCCN(CC1CC1)C(=S)NC(=O)c1ccccc1C	nt	nt	4.0%	-0.9%	nt	nt	nt	nt	nt	nt
FC(F)(F)c1ccccc1Cc1c(-c2cccc(Br)c2)nc2ccc(Br)cn12	i	nt	-4.6%	-12.1%	6.7%	nt	nt	nt	nt	nt
Clc1ccc(CSc2nnc(-c3ccccn3)n2Cc2cccs2)cc1Cl	?	nt	-8.1%	8.91µM*	?	nt	14.6µM*	?	?	42.4%
Cc1c(C(=O)Oc2cccc3cccnc23)cccc1[N+](=O)[O-]	i	3.16µM*	-42.1%	?	-26.1%	2.82µM*	-9.8%	-0.2%	?	-12.0%
COc1cccc(N2CCN(c3c4c(nc5nncn35)CCC4)CC2)c1	nt	nt	-14.6%	nt	nt	nt	nt	nt	nt	nt
O=S(=O)(Nc1ccc2c(c1)OCCO2)c1ccc2oc3ccccc3c2c1	i	-6.1%	-31.5%	10µM*	-38.9%	44.6%	23.1µM*	?	?	36.5%
C=CCn1c(O)c(N=NC(=S)Nc2ccc(OC)cc2)c2ccccc21	?	3.98µM*	-30.4%	?	?	3.16µM*	?	?	?	-12.1%
CC1CN(C(=O)Nc2ccc(C(=O)NCc3ccccc3F)cc2)c2ccccc2S1 (configuration not stated)	i	nt	6.5%	-1.9%	11.8%	nt	nt	nt	nt	nt
O=C(Nc1ccccc1)c1ccc(-c2ccccc2C(F)(F)F)o1	?	17.1%	-28.2%	?	19.5%	?	nt	nt	nt	nt
CCOC(=O)N1CCN(S(=O)(=O)c2ccc(C(=O)N(CCN(C)C)c3nc4ccc(Cl)cc4s3)cc2)CC1	i	-2.1%	-35.0%	-15.8%	-26.1%	-23.2%	nt	nt	nt	nt
Nc1nc(-c2nn(Cc3ccccc3F)c3ncccc23)nc(N)c1N1CCOCC1	nt	nt	nt	nt	-11.4%	nt	nt	nt	nt	nt
Nc1cc(N)cc(N)c1	nt	nt	20.9%	-5.6%	nt	nt	nt	nt	nt	nt
CCCCOc1ccc(C(=O)C(CN2CCOCC2)c2ccccc2)cc1 (configuration not stated)	nt	?	-105.5%	?	?	?	nt	nt	nt	nt
O=S(=O)(c1cccc(NC(=S)N2CCN(c3ccccc3F)CC2)c1)C(F)F	i	?	-29.1%	7.08µM*	nt	?	7.31µM*	-8.7%	-0.3%	-4.8%
COc1ccc(C[C@@H]2CN3C(=NC[C@@H]3Cc3ccc(O)cc3)N2C[C@H](C)NC(=O)CCC2CCCCC2)cc1	?	0.8%	-21.7%	12.6µM*	-36.1%	0.2%	-86.1%	?	?	106.2%
Cc1oc2cc(Br)c(O)c(Br)c2c1-c1ccccc1	i	-8.6%	-66.1%	10µM*	168.3%	7.6%	?	-16.8%	?	18.9%
Cc1nc2cc(NC(=O)[C@@H]3C[C@@H](Sc4ccccn4)CN3Cc3ccc(F)cc3F)ccc2s1	i	nt	nt	nt	nt	nt	nt	nt	nt	nt
O=S(=O)(c1ccc(NC(=S)Nc2ccc(OC(F)F)cc2)cc1)N1CCOCC1	i	13.2%	-7.2%	?	-3.3%	-3.2%	nt	nt	nt	nt
